# Values joined by “and” are separate entries in the source; they are usually repeats but may differ in a detail not shown here. Identical values can stand only once. Inconclusive results are not listed. Entries that show only a call come without a potency. Unmarked numbers belong to inactive results. Active and inactive are the calls of the source. Unless noted, calls come from the whole dose curve; as a rule, active = well fitted curve in the direction sought with a large enough effect; inconclusive = small, poorly fitted or top-dose-only effect, or another doubt; inactive = no such curve, though single readings can be large; an effect the other way counts as inactive or inconclusive.
# Tests used:
# [1] = Primary qHTS for small molecule stabilizers of the endoplasmic reticulum resident proteome: Secreted ER Calcium Modulated Protein (SERCaMP) assay (AID 1508630)
# In short: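 GLuc-SERCaMP-expressing SH-SY5Y cells, pretreated 16 h with compound, are challenged with thapsigargin to empty ER calcium stores; after 4 h, coelenterazine is added directly to the medium and luminescence is imaged.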
# [2] = A High-Content qHTS Against Drug Library for the Identification of Small Molecules that Inhibit DYT1 Early Onset Primary Dystonia-Associated Cell Pathology (AID 1645839; calls by dose curve; note: potency is the fitted concentration of half-maximal effect)
# In short: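 Readout: %pathology, the punctate EGFP-TorsinA distribution from imaging, as the primary channel and cell count as the toxicity counterscreen. HEK293 Flp-In cells expressing delE TorsinA were induced with tetracycline and treated with compound for 48 h.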
# [3] = target: Cytochrome P450 2D6 (Homo sapiens) (UniProt P10635); assay: Cytochrome P450 family 2 subfamily D member 6 (CYP2D6) small molecule antagonists: luciferase biochemical (cell-free) qHTS assay (AID 1645840; active = well fitted curve in the direction sought with a large enough effect in the repeat runs; an effect the other way counts as inactive or inconclusive; note: nearly all actives have a fitted effect of over 55% in size; note: potency is the fitted concentration of half-maximal effect)
# In short: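 P450-Glo luminescent screen: recombinant CYP2D6 enzyme–proluciferin substrate mix preincubated with compound 10 min at room temperature, then NADPH regeneration added for 1 h at room temperature. Detection reagent added for 20 min; luciferin light read as relative luminescence units.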
# [4] = target: Cytochrome P450 2C9 (Homo sapiens) (UniProt P11712); assay: Cytochrome P450 family 2 subfamily C member 9 (CYP2C9) small molecule antagonists: luciferase biochemical (cell-free) qHTS assay (AID 1645842; active = well fitted curve in the direction sought with a large enough effect in the repeat runs; an effect the other way counts as inactive or inconclusive; note: nearly all actives have a fitted effect of over 55% in size; note: potency is the fitted concentration of half-maximal effect)
# In short: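 Luminescence, after 20 min with luciferin detection reagent, reflected CYP2C9 turnover during a 1 h NADPH-driven reaction at 37C. Enzyme-substrate mix contained 0.4% bovine serum albumin and was preincubated with compound 10 min at room temperature.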
# [5] = Counterscreen qHTS for small molecule stabilizers of the endoplasmic reticulum resident proteome: GLuc-NoTag assay (AID 1508627); note: potency is the fitted concentration of half-maximal effect;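 for activity change, negative = inhibition: SH-SY5Y cells given compound then 100 nM thapsigargin to empty ER calcium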
# In short: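 SH-SY5Y cells stably expressing constitutively secreted GLuc (no SERCaMP tag) were pre-incubated 5 h, treated with compound for 19 h, then 100 nM thapsigargin for 4 h at 37C; medium GLuc read by coelenterazine luminescence.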
# [6] = target: Cytochrome P450 3A4 (Homo sapiens) (UniProt P08684); assay: Cytochrome P450 family 3 subfamily A member 4 (CYP3A4) small molecule antagonists: luciferase qHTS assay (AID 1645841; active = well fitted curve in the direction sought with a large enough effect in the repeat runs; an effect the other way counts as inactive or inconclusive; note: nearly all actives have a fitted effect of over 45% in size; note: potency is the fitted concentration of half-maximal effect)
# In short: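 P450-Glo CYP3A4 enzyme with proluciferin substrate was preincubated with DMSO-dissolved compounds for 10 min at room temperature. NADPH regeneration solution started a 1 h reaction. Detection reagent stopped it, and luminescence was read after 20 min.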
# [7] = Confirmatory qHTS for small molecule stabilizers of the endoplasmic reticulum resident proteome: Secreted ER Calcium Modulated Protein (SERCaMP) assay (AID 1508628); note: nearly all actives have a fitted effect of over 40% in size; note: potency is the fitted concentration of half-maximal effect
# In short: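 We seeded SH-SY5Y-GLuc-SERCaMP cells, added compounds (three concentrations in the primary run, eleven up to 76.6 uM in confirmation), incubated 16 h, depleted ER calcium with thapsigargin, and read luciferase 4 h later.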
# [8] = Primary qHTS for inhibitors of nuclear receptor binding SET domain protein 2 (NSD2) in an isogenic RCH-ACV NSD2 p.E1099K mutant (9B) (AID 1645876); note: nearly all actives have a fitted effect of over 70% in size; note: potency is the fitted concentration of half-maximal effect
# [9] = Primary qHTS for inhibitors of nuclear receptor binding SET domain protein 2 (NSD2) in an RCH-ACV wild type WT cells (2C) (AID 1645877); note: nearly all actives have a fitted effect of over 70% in size; note: potency is the fitted concentration of half-maximal effect
# [10] = Cell Viability qHTS for small molecule stabilizers of the endoplasmic reticulum resident proteome (AID 1508629); settings: cell viability counter-screen, 100 nM thapsigargin for final 4 h;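 note: human SH-SY5Y neuroblastoma cells carrying the GLuc-SERCaMP reporter; compound exposure about 46 h in total before the viability read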
# [11] = NCATS anti-infectives library activity on HEK293 viability as a counter-qHTS vs the C. elegans viability qHTS (AID 1745854)
# In short: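 HEK293 cells, 1500 per well, exposed 24 hr at 37C in 5% CO2 to compounds in a 1:5 titration, up to 41.7 uM final. Viability read as CellTiter-Glo luminescence after 10 min at room temperature.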
# [12] = NCATS anti-infectives library activity on the primary C. elegans qHTS viability assay (AID 1745855; calls by dose curve); settings: C. elegans worm area imaging, day 7; at 41.8 µM (top of the series) unless noted
# In short: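 Viability is taken from GFP fluorescence of PE254-GFP-FLuc C. elegans imaged by laser cytometry over 7 days. Ten L1 worms per well grow at 21 °C on TOP10 E. coli capsules with titrated compound; levamisole marks toxicity.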
# Cytochrome P450 2D6 (Homo sapiens), sequence (P10635 whole entry, looked up): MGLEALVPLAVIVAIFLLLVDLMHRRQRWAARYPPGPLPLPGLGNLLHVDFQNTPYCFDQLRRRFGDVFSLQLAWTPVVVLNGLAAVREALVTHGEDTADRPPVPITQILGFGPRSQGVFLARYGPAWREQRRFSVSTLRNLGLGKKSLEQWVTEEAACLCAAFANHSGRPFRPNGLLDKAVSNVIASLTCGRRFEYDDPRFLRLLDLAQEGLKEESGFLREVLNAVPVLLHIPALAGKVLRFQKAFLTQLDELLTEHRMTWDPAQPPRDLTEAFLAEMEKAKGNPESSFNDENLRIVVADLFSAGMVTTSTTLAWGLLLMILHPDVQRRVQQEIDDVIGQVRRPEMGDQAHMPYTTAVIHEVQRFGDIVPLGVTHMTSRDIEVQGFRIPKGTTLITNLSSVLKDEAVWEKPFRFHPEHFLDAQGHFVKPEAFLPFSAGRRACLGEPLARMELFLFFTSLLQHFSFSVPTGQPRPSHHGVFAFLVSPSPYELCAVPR
# Cytochrome P450 2C9 (Homo sapiens), sequence (P11712 whole entry, looked up): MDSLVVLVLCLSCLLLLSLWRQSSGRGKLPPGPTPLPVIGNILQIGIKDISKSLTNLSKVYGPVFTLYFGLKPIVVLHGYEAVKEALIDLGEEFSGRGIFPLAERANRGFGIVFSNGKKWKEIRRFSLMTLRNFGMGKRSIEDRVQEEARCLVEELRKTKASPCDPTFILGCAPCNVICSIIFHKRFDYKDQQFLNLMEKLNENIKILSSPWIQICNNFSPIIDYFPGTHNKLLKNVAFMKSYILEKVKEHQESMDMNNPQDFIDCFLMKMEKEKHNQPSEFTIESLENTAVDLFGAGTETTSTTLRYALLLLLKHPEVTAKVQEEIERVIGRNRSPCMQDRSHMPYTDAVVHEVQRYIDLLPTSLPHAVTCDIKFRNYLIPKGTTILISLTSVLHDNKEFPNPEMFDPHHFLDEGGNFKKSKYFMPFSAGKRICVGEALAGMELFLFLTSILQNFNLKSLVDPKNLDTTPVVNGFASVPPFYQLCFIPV
# Cytochrome P450 3A4 (Homo sapiens), sequence (P08684 whole entry, looked up): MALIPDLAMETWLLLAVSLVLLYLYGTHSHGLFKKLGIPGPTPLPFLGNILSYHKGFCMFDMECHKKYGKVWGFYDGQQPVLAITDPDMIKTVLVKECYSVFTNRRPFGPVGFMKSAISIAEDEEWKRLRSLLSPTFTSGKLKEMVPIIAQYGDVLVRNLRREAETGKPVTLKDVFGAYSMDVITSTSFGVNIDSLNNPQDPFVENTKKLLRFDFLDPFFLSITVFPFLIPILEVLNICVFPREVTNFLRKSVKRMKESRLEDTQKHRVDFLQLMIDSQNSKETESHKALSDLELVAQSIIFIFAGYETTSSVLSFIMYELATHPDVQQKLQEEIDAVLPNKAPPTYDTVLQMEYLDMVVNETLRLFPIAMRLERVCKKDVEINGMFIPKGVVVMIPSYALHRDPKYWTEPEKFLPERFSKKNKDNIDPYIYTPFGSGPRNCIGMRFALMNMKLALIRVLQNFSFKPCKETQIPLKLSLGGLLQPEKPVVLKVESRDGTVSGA
structure (smiles),measurement,setting,value
CC(=O)OCC1=C(C(=O)O)N2C(=O)[C@@H](NC(=O)CSc3ccncc3)[C@H]2SC1,Potency,[1],inactive
same,Potency,[2],inactive
same,Potency,[3],13.8 µM (active)
same,Potency,[4],11 µM (active)
O=C1OC2(c3ccccc31)c1cc(Br)c(O)c(Br)c1Oc1c2cc(Br)c(O)c1Br,Potency,[5],inactive
same,Potency,[6],17.4 µM (active)
same,Potency,[4],12.3 µM (active)
O=S(c1cc(Cl)cc(Cl)c1O)c1cc(Cl)cc(Cl)c1O,Potency,[1],inactive
CCCCCCCCCCCCCCC[C@H](O)[C@@H](N)CO,Potency,[5],inactive
same,Potency,[7],inactive
same,"activity change, negative = inhibition",[1],-27.1% [at 3.88 µM]
same,Potency,[3],9.77 µM (active)
same,Potency,[4],inactive
same,Potency,[8],4.73 µM (active)
same,Potency,[9],5.96 µM (active)
Nc1nc(-c2ccccc2)c(Br)c(=O)[nH]1,Potency,[1],inactive
same,Potency,[2],inactive
same,Potency,[3],inactive
same,Potency,[6],inactive
same,Potency,[4],inactive
same,Potency,[8],inactive
CC(C)Cc1ccc(CC(=O)O)cc1,Potency,[1],inactive
same,Potency,[2],inactive
same,Potency,[3],inactive
same,Potency,[4],inactive
CC(=C(CCOC(=O)C(C)C)SSC(CCOC(=O)C(C)C)=C(C)N(C=O)Cc1cnc(C)nc1N)N(C=O)Cc1cnc(C)nc1N,Potency,[1],inactive
same,Potency,[2],inactive
same,Potency,[3],inactive
same,Potency,[4],inactive
Cc1cn([C@H]2C[C@H](F)[C@@H](CO)O2)c(=O)[nH]c1=O,Potency,[1],inactive
same,Potency,[2],inactive
same,Potency,[3],inactive
same,Potency,[6],inactive
same,Potency,[4],inactive
same,Potency,[8],inactive
COc1ccc(S(=O)(=O)N2c3ccc(Cl)cc3[C@@](O)(c3ccccc3Cl)[C@H]2C(=O)N2CCC[C@@H]2C(N)=O)cc1OC,Potency,[1],inactive
same,Potency,[2],inactive
same,Potency,[3],inactive
same,Potency,[4],15.5 µM (active)
CC(C)(C)NCC(O)COc1cccc2c1C[C@H](O)[C@H](O)C2 (stereo partly specified),Potency,[1],inactive
same,Potency,[2],inactive
same,Potency,[3],inactive
same,Potency,[6],inactive
same,Potency,[8],inactive
same,Potency,[9],inactive
C#C[C@]1(O)CC[C@H]2[C@@H]3CCC4=Cc5oncc5C[C@]4(C)[C@H]3CC[C@@]21C,Potency,[1],inactive
CC(C)(Cc1c[nH]c2ccccc12)NCC(O)COc1ccccc1C#N (stereo unspecified),Potency,[5],inactive
same,max response,[10],-6.12%
same,Potency,[1],inactive
same,Potency,[4],inactive
CN(CCCN1c2ccccc2CCc2ccccc21)CC(=O)c1ccc(Cl)cc1,Potency,[5],inactive
same,Potency,[7],31.6 µM (active) and 39.8 µM (active)
same,max response,[10],24.4%
same,Potency,[3],6.09 µM (active)
same,Potency,[4],12.1 µM (active)
CN1CCC[C@@H]1CCO[C@](C)(c1ccccc1)c1ccc(Cl)cc1,Potency,[7],15.8 µM (active)
same,Potency,[8],21.1 µM (active)
O=C1C(=O)c2ccccc2C(O)=C1C1CCC(c2ccc(Cl)cc2)CC1 (stereo unspecified),Potency,[1],inactive
same,Potency,[2],inactive
same,Potency,[3],inactive
same,Potency,[6],inactive
same,Potency,[4],inactive
same,Potency,[8],inactive
same,Potency,[9],inactive
same,outcome,[11],inactive
same,outcome,[12],inactive
CCN1/C(=C/C=C/c2sc3ccccc3[n+]2CC)Sc2ccccc21,Potency,[1],inactive
same,Potency,[2],11.2 µM (active)
same,Potency,[3],2.13 µM (active)
same,Potency,[4],9.52 µM (active)
CCNC(=O)/C=C/c1cccc(Br)c1,Potency,[1],inactive
same,Potency,[2],inactive
same,Potency,[3],inactive
same,Potency,[4],inactive
CCc1cc(Cl)c(OC)c(C(=O)NC[C@@H]2CCCN2CC)c1O,Potency,[1],inactive
same,Potency,[2],inactive
same,Potency,[3],0.219 µM (active)
same,Potency,[4],inactive
CCOC(=O)Nc1ccc2c(c1)N(C(=O)CCN1CCOCC1)c1ccccc1S2,Potency,[1],inactive
same,Potency,[2],inactive
C=CCN1CCc2nc(N)sc2CC1,Potency,[5],inactive
same,Potency,[7],inactive
same,max response,[10],-7.52%
same,Potency,[1],inactive
same,Potency,[2],inactive
same,Potency,[3],inactive
same,Potency,[4],inactive
same,Potency,[8],inactive
same,Potency,[9],inactive
CCC1NC(=O)c2cc(S(N)(=O)=O)c(Cl)cc2N1 (stereo unspecified),Potency,[1],inactive
same,Potency,[2],inactive
CCN1CCCC(OC(=O)C(c2ccccc2)c2ccccc2)C1 (stereo unspecified),Potency,[1],inactive
same,Potency,[2],inactive
same,Potency,[3],1.38 µM (active)
same,Potency,[4],inactive
NCCNc1cccc2ccccc12,Potency,[1],inactive
same,Potency,[2],inactive
same,Potency,[3],7.76 µM (active)
same,Potency,[4],24.5 µM (active)
CCOc1cc(OCC)c(C(=O)CCC(=O)O)cc1OCC,Potency,[5],inactive
same,Potency,[7],inactive
same,max response,[10],24.8%
same,Potency,[2],inactive
same,Potency,[3],inactive
same,Potency,[4],inactive
same,Potency,[8],inactive
same,Potency,[9],inactive
CC(=O)O[C@]1(C(C)=O)CC[C@H]2[C@@H]3C=C(Cl)C4=CC(=O)CC[C@]4(C)[C@H]3CC[C@@]21C,Potency,[1],inactive
same,Potency,[2],inactive
same,Potency,[3],inactive
same,Potency,[4],8.71 µM (active)
CN1CCC(OC(c2ccccc2)c2ccccc2)CC1,Potency,[5],inactive
same,Potency,[7],inactive
same,max response,[10],7.61%
same,Potency,[8],inactive
CN1CCN(C2=Nc3cc(F)ccc3Cc3ccccc32)CC1,Potency,[5],28.2 µM (active)
same,Potency,[7],39.8 µM (active)
same,Potency,[2],inactive
same,Potency,[3],5.49 µM (active)
same,Potency,[4],inactive
O=C1C(CCS(=O)c2ccccc2)C(=O)N(c2ccccc2)N1c1ccccc1 (stereo unspecified),Potency,[1],inactive
same,Potency,[2],inactive
same,Potency,[3],inactive
same,Potency,[4],3.09 µM (active)
CN1CCN(c2c(F)cc3c(=O)c(C(=O)O)cn4c3c2SCC4)CC1,Potency,[1],inactive
same,Potency,[2],inactive
same,Potency,[3],inactive
same,Potency,[4],inactive
NC(=O)C1(N2CCCCC2)CCN(CCCC(=O)c2ccc(F)cc2)CC1,Potency,[1],inactive
same,Potency,[2],inactive
same,Potency,[3],4.36 µM (active)
same,Potency,[6],inactive
same,Potency,[4],inactive
same,Potency,[8],inactive
NS(=O)(=O)Cc1noc2ccccc12,Potency,[1],inactive
same,Potency,[2],inactive
same,Potency,[3],inactive
same,Potency,[6],inactive
same,Potency,[4],inactive
CC(=O)NC(=O)c1ccccc1O,Potency,[1],inactive
same,Potency,[2],inactive
same,Potency,[3],inactive
same,Potency,[4],inactive
NCc1ccccc1Sc1ccccc1CO,Potency,[1],inactive
same,Potency,[2],inactive
same,Potency,[3],4.9 µM (active)
same,Potency,[4],15.5 µM (active)
CC(C)[N+](C)(C)CC(O)COc1cccc2ccccc12 (stereo unspecified),Potency,[1],inactive
same,Potency,[2],inactive
same,Potency,[3],6.92 µM (active)
same,Potency,[4],inactive

# Source: PubChem BioAssay (NCATS)
